Laboratory results as given in PubChem BioAssay AID1159580 (chemical genetic matrix, 2015).
Where “and” joins values, the source holds several entries; their conditions need not be identical. Equal entries are not always repeated. Hit rate of the full screen: of about 5,500 compounds, about 2,000 (36%) were called active. Roughly 18% stayed inconclusive and do not appear here. Rule as the data show it: active = normalized growth mostly below about 0.91 (no sharp cut-off); inconclusive = no clear call, values can overlap the other calls; inactive = mostly above about 0.92. Some of the results follow.

Test: chemical genetic growth profiling, strain panel (AID 1159580);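 also: tested at 20 µM; growth read once vehicle control cultures reached saturation at 30 °C; 1 = growth at the plate median or of vehicle wells; lower values mean less growth of the strain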
Settings: S. cerevisiae deletion strains, growth OD

Measured: normalized growth

COc1ccc(C[C@H](N)C(=O)N[C@@H]2[C@@H](CO)OC(n3cnc4c(N(C)C)ncnc43)[C@@H]2O)cc1 (stereo partly specified)
inactive: locus YAL013W, strain DEP1, hits give low values 1.01 | locus YAL021C, strain ccr4, hits give low values 0.977 | locus YAL026C, strain drs2, hits give low values 0.996 | locus YAL030W, strain snc1, hits give low values 0.996 | locus YBL061C, strain skt5, hits give low values 0.996 | locus YBR009C, strain hhf1, hits give low values 0.988 | locus YBR021W, strain FUR4, hits give low values 1 | locus YBR023C, strain chs3, hits give low values 0.986 | locus YBR171W, strain sec66, hits give low values 0.976 | locus YBR229C, strain ROT2, hits give low values 1.01 | locus YBR231C, strain swc5, hits give low values 0.994 | locus YBR279W, strain paf1, hits give low values 0.992 | locus YCL011C, strain gbp2, hits give low values 1 | locus YCL016C, strain dcc1, hits give low values 1.01 | locus YCL029C, strain bik1, hits give low values 1.02 | locus YCL069W, strain vba3, hits give low values 0.992 | locus YCR088W, strain abp1, hits give low values 0.992 | locus YDL005C, strain med2, hits give low values 0.995 | locus YDL035C, strain GPR1, hits give low values 1 | locus YDL040C, strain nat1, hits give low values 1.01 | locus YDL074C, strain BRE1, hits give low values 0.988 | locus YDL101C, strain DUN1, hits give low values 1.01 | locus YDL134C, strain PPH21, hits give low values 1 | locus YDL185W, strain tfp1, hits give low values 1.02 | locus YDL192W, strain arf1, hits give low values 1.02 | locus YDR001C, strain nth1, hits give low values 0.982 | locus YDR069C, strain doa4, hits give low values 0.981 | locus YDR101C, strain arx1, hits give low values 1.02 | locus YDR137W, strain rgp1, hits give low values 1.01 | locus YDR150W, strain NUM1, hits give low values 1 | locus YDR159W, strain sac3, hits give low values 0.981 | locus YDR162C, strain NBP2, hits give low values 1.02 | locus YDR195W, strain ref2 0.969 | locus YDR297W, strain sur2, hits give low values 0.996 | locus YDR318W, strain mcm21, hits give low values 1.02 | locus YDR334W, strain swr1, hits give low values 0.977 | locus YDR335W, strain msn5, hits give low values 0.985 | locus YDR388W, hits give low values 1.02 | locus YDR392W, strain spt3, hits give low values 1.01 | locus YDR502C, strain sam2, hits give low values 1 | locus YEL003W, strain gim4, hits give low values 0.999 | locus YEL037C, strain rad23, hits give low values 1 | locus YEL061C, strain CIN8 (second series), hits give low values 0.99 | locus YEL061C, strain CIN8, hits give low values 1 | locus YER015W, strain faa2, hits give low values 0.991 | locus YER016W, strain bim1, hits give low values 1.01 | locus YER110C, hits give low values 1.02 | locus YER111C, strain swi4, hits give low values 0.977 | locus YER155C, strain BEM2 (second series), hits give low values 1.03 | locus YER155C, strain BEM2, hits give low values 1 | locus YER167W, strain BCK2, hits give low values 1.02 | locus YFR010W, strain ubp6, hits give low values 0.995 | locus YGL078C, strain dbp3, hits give low values 1.02 | locus YGL086W, strain mad1, hits give low values 1.02 | locus YGL167C, strain pmr1, hits give low values 1.01 | locus YGL173C, strain kem1, hits give low values 0.988 | locus YGL227W, strain vid30, hits give low values 0.992 | locus YGL240W, strain doc1, hits give low values 0.987 | locus YGL248W, strain PDE1, hits give low values 1.01 | locus YGL253W, strain hxk2, hits give low values 0.981 | locus YGR078C, strain PAC10, hits give low values 0.99 | locus YGR135W, strain pre9, hits give low values 1 | locus YGR229C, strain SMI1, hits give low values 0.996 | locus YGR252W, strain gcn5, hits give low values 1.06 | locus YHR013C, strain ard1, hits give low values 0.983 | locus YHR027C, strain rpn1, hits give low values 0.991 | locus YHR030C, strain SLT2, hits give low values 1.01 | locus YHR079C, strain IRE1 (second series), hits give low values 1.02 | locus YHR079C, strain IRE1, hits give low values 0.98 | locus YHR094C, strain hxt1, hits give low values 1.02 | locus YHR129C, strain ARP1, hits give low values 1.01 | locus YHR142W, strain chs7, hits give low values 1 | locus YHR200W, strain rpn10, hits give low values 1.03 | locus YIL066C, strain RNR3, hits give low values 1.02 | locus YIL073C, strain SPO22, hits give low values 1.06 | locus YIL125W, strain kgd1, hits give low values 1.01 | locus YIR030C, strain dcg1, hits give low values 1.02 | locus YJL092W, strain hpr5, hits give low values 0.988 | locus YJL095W, strain BCK1 (second series), hits give low values 1 | locus YJL095W, strain BCK1, hits give low values 0.997 and 0.996 | locus YJL115W, strain asf1, hits give low values 0.984 | locus YJL129C, strain trk1, hits give low values 0.987 | locus YJL134W, strain LCB3, hits give low values 1 | locus YJL154C, strain vps35, hits give low values 0.996 | locus YJL164C, strain tpk1, hits give low values 1.01 | locus YJL166W, strain qcr8, hits give low values 0.979 | locus YJL168C, strain set2, hits give low values 1.01 | locus YJL187C, strain SWE1 (second series), hits give low values 1.01 | locus YJL187C, strain SWE1, hits give low values 0.998 | locus YJR043C, strain POL32, hits give low values 0.995 | locus YJR066W, strain TOR1, hits give low values 0.937
